# Assay results as given in PubChem BioAssay (NCI).
# The panel holds about 83,000 compounds, 20% with a hit somewhere; the sample as a whole holds those more often.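 Plates (96-well) were seeded with cells, treated with compound at one concentration, and incubated for 48 hours before percent growth was determined.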 Values without a mark were called inactive. Active and inactive are the calls of the source. Rule for the calls: active = growth percent below 10; inactive = the rest.
# Key:
# Experiment in all cases: NCI-60 one-dose screen, 48 h (100 = growth as untreated, 0 = no growth, -100 = all killed)
# Details in all cases: 10 µM unless noted
# SK-MEL-2 melanoma = test system: SK-MEL-2 melanoma
# EKVX NSCLC = test system: EKVX NSCLC
# SN12C renal = test system: SN12C renal
# TK-10 renal = test system: TK-10 renal
# ACHN renal = test system: ACHN renal
# CAKI-1 renal = test system: CAKI-1 renal
# A498 renal = test system: A498 renal
# CCRF-CEM leukemia = test system: CCRF-CEM leukemia
# MOLT-4 leukemia = test system: MOLT-4 leukemia
SMILES,growth (SK-MEL-2 melanoma),growth (EKVX NSCLC),growth (SN12C renal),growth (TK-10 renal),growth (ACHN renal),growth (CAKI-1 renal),growth (A498 renal),growth (CCRF-CEM leukemia),growth (MOLT-4 leukemia)
CCOc1ccccc1-n1c(CN2CCN(C(=O)COc3ccc(CNCCCCCCN4C5CCCC4CC(OC(=O)Nc4cc(C)ccc4OC)C5)cc3)CC2)nc2ccccc2c1=O (configuration not stated),-90.9% (active),-92.1% (active),-91% (active),-86.3% (active),-100% (active),-100% (active),-93.4% (active),-64.9% (active),-68% (active)
CCN1C(=O)N(CC)C2Nn3c(s/c(=C\c4cccc([N+](=O)[O-])c4)c3=O)=NC21 (configuration not stated),73.3%,72.7%,48.6%,17.9%,50.5%,35.3%,5.28% (active),46%,
COc1cc(-c2nc(N3CCN(C)CC3)c3ccccc3n2)cc(OC)c1OC,81.2%,67.2%,82.6%,94.1%,47.5%,50.3%,21.6%,99.3%,
COc1ccc(NC(=O)CSc2nnc(-c3cc(-c4ccc(S(N)(=O)=O)cc4)nc4ccccc34)n2-c2ccccc2)cc1,93%,78.5%,81.6%,103%,81.6%,61.2%,54.3%,73.2%,58%
CCOc1ccccc1-c1cc(-c2cccs2)c(C#N)c(=O)[nH]1,98.4%,97.5%,83.3%,110%,95.6%,76.1%,70.2%,,92.9%
CC(CN1CCCCC1)C(=O)c1ccccc1 (configuration not stated),102%,104%,105%,96.7%,107%,101%,84%,,106%
CN(c1ccccc1)c1ccc2c(c1)OCCC21CC1Nc1cnccc1C(=O)O (configuration not stated),97.5%,93.1%,82.9%,,66.7%,76.3%,59.7%,47.2%,45.8%
N#Cc1c(-c2cccc(Cl)c2)cc(-c2cccc(Cl)c2)[nH]c1=O,67%,89%,82.8%,96.7%,93.4%,63.6%,47%,,54.1%
C=C1C(=O)O[C@H]2[C@H]1CC/C(COC(=O)C(=O)c1c[nH]c3ccccc13)=C\CC[C@@]1(C)O[C@@H]21,-57.5% (active),48.2%,-46.7% (active),-32.3% (active),-36% (active),-33.8% (active),-17.9% (active),,-24.6% (active)
CC(=O)O[C@]1(C(C)=O)CCC2C3C[C@H](C)C4=CC(=O)CC[C@]4(C)C3CC[C@@]21C (some centres not stated),98.1%,72.6%,63.1%,106%,96.6%,73.8%,103%,,81.7%
O=C(c1ccccc1)c1c(/C=C/c2ccc(Cl)cc2)nc2ccccc2c1/C=C/c1cccs1,103%,88.2%,90.2%,99%,93.8%,81.2%,77.1%,96.4%,94.2%
Cc1cc(C)c(-c2c(C)cc(C)cc2CBr)c(CBr)c1,94.5%,102%,80.3%,103%,75%,87.6%,73.1%,42%,
C=C(C)[C@@H]1CC[C@]2(C)[C@H](CC=C3[C@@H]4CC(C)(C)CC[C@]4(C(N)=O)CC[C@]32C)[C@@]1(C)CCC#N,-0.287% (active),46.1%,-48.1% (active),12.7%,20.8%,18.4%,7.55% (active),39.8%,24.1%
Cc1cc(N2CCCC2)nc(NCc2cc(Nc3ccnc4cc(Cl)ccc34)ccc2F)n1,-79.6% (active),11.1%,-58.8% (active),,-72.3% (active),28.5%,-25.2% (active),-32.1% (active),
O=[N+]([O-])c1ccc(-c2cc(-c3ccc(Nc4nc(Nc5ccc(Cl)cc5)nc(Nc5ccc(Cl)cc5)n4)cc3)no2)cc1,72.4%,92.9%,97.6%,105%,94.5%,115%,88.2%,,-19.7% (active)
CC(=O)[C@@H]1CC[C@]2(COS(=O)(=O)c3ccc(C)cc3)CC[C@]3(C)[C@H](CC[C@@H]4[C@@]5(C)CCCNC(C)(C)[C@@H]5CC[C@]43C)[C@@H]12,105%,94%,78%,,87.1%,82.7%,85.9%,,21.9%
O=C1CC(N2C(=O)/C(=C/C(Cl)=C\c3ccc([N+](=O)[O-])cc3)SC2=S)C(=O)N1c1ccc(O)cc1 (configuration not stated),-9.67% (active),-2.89% (active),-8.4% (active),-1.39% (active),-71.4% (active),7.93% (active),-26.8% (active),,2.92% (active)
COc1nc2c(c(=O)n1C)CN(c1ccccc1)C(=O)CN2C,69.6% [100 µM],58.2% [100 µM],51.3% [100 µM],52.3% [100 µM],46.4% [100 µM],61.7% [100 µM],61% [100 µM],,40.6% [100 µM]
COc1ccc2[nH]c(O)c(/C=c3/cc4c(c(-c5cc(OC)c(OC)c(OC)c5)n3)=Nc3ccccc3-4)c2c1,83%,81.3%,80.6%,98%,72%,71.6%,43.3%,,23.5%
COc1ccc(-c2cc(-c3ccc(Nc4nc(Nc5ccc(Cl)cc5)nc(Nc5ccc(Cl)cc5)n4)cc3)nc(N)c2C#N)cc1,13.1%,-27.1% (active),58.3%,-67.3% (active),-59.5% (active),44.2%,65.7%,,15.9%
COc1cccc(/C=C/C(=O)c2c(C)nc3ccccc3c2/C=C/c2ccc(C)cc2)c1OC,77.2%,80.8%,52.1%,118%,52.9%,57%,73.8%,,11.3%
Cc1ccccc1NC(=O)N/C(N)=N/c1nc(-c2cccc([N+](=O)[O-])c2)cs1,37.3%,49.3%,54.8%,,,26.4%,-3.64% (active),35.9%,30.2%
O=C1c2cccc(NCCN=Cc3cc([N+](=O)[O-])ccc3O)c2C(=O)c2c(NCCN=Cc3cc([N+](=O)[O-])ccc3O)cccc21,96%,87.5%,40.5%,114%,70.7%,56.7%,80.9%,32.5%,4.21% (active)
COc1ccc(NC(=O)CSc2nc(C)c(C(C)=O)n2-c2ccc([N+](=O)[O-])cc2)cc1,89.3%,88.1%,94.7%,96.9%,95.6%,99.6%,58.1%,111%,92.2%
Cc1cc(C)c2c(-c3nnc(N)s3)cc(=O)oc2c1,114%,97.2%,99.3%,,105%,89.3%,79.9%,,106%
